Test results as given in the supplement of paper PMC10105736.
Unmarked numbers belong to inactive results.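 Rule for the calls: active = MAPPIT score above the 99th percentile of random reference set scores in the same batch; inactive = at or below it.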

What follows are substances tested on CG7945 (assay: MAPPIT interaction score (arbitrary units); higher = stronger binary interaction signal, active = hit call of the paper). Conditions: MAPPIT configuration: N-C; pair source set: Lit-BM-16.
Protocol: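 MAPPIT in HEK293T cells: Drosophila bait and prey ORFs (from the FlyBi ORF collection) were co-transfected in quadruplicate, with two wells stimulated by erythropoietin. Interaction-dependent JAK-STAT activation was read out with a STAT-responsive firefly luciferase reporter. Positive calls use the 99th percentile of random reference set (RRS) scores within each batch […]. Batches Dvs01 and Dvs02 used the N-N configuration and Dvs04 the N-C configuration. Pairs come from FlyBi screens, CuraGen, DPiM, Finley Y2H, Lit-BM-16, Lit-BS-16 and RRS.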
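Note: HEK293T cells with Epo stimulation, STAT-responsive firefly luciferase reporter, fold induction versus unstimulated cells divided by the larger fold induction of two negative controls lacking either bait or prey.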

Substance	MAPPIT interaction score
DnaJ-1	1.15
